# Hits are enriched below; roughly 4.2% of the tested compounds scored in any of these assays.
# GDH-TPI counter-1 – GDH-TPI coupled enzyme inhibition counter-screen. inhibition, % at 4.8 µM. GDH-TPI coupled enzyme counterscreen, NADH absorbance. hit rate 1.2% among 360,000; in the data active means inhibition above about 30%
# RecA splice inh – blocks M. tuberculosis RecA intein splicing. inhibition, % (test concentration not listed). AID 2221. hit rate 0.75% among 290,000. cell-free RecA intein splicing, fluorescence; in the data active means inhibition above about 30%
# Target sequence (P9WHJ3 whole entry, looked up, canonical isoform): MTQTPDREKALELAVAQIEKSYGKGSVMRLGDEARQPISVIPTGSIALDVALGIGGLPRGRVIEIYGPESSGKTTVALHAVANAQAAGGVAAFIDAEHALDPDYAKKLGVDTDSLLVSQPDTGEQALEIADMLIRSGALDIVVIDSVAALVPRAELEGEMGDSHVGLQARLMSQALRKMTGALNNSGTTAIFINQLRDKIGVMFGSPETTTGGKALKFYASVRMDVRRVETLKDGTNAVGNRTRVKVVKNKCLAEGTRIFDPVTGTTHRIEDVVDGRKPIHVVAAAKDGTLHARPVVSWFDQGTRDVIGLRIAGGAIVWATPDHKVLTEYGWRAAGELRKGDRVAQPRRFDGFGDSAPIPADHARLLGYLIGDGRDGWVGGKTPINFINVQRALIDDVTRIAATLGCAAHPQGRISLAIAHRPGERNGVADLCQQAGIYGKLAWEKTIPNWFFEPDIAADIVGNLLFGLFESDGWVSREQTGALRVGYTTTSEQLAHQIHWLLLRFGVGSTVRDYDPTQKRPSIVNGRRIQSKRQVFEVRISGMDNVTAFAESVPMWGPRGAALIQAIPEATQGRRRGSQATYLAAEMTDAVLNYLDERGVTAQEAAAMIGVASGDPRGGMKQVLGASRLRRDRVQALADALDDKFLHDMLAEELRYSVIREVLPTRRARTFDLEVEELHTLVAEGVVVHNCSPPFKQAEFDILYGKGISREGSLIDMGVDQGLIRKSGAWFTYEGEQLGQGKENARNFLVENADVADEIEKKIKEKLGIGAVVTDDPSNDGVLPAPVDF
# FBA Mtb inh – Mtb fructose-bisphosphate aldolase inhibition. purified M. tuberculosis FBA, fluorescence read-out. inhibition, % at 1 µM. hit rate 2.3% among 360,000. AID 588726
# BJeLR viability – kills HRASV12-expressing BJeLR cells; BJeLR (HRASV12) viability, CellTiter-Glo ATP luminescence, 48 h; inhibition, % (no concentration beside the values); hit rate 0.17% among 300,000; in the data active means inhibition above about 50%
# PrPC TRFRET – inhibitors of human cell surface prion protein PrPC; hit rate 0.43% among 370,000; inhibition, % at 13.8 µM; TR-FRET read-out; P04156; in the data active means inhibition above about 24%
# Mtb FBA inh conf – Mtb FBA inhibition, confirmed; shares compounds with FBA Mtb inh; purified M. tuberculosis FBA, fluorescence read-out; inhibition, % at 1 µM; hit rate 78% among 5,600; AID 651616
# GDH-TPI counter-2 – GDH-TPI inhibition counter-screen for FBA inhibitors; shares compounds with FBA Mtb inh; GDH-TPI coupled enzyme counterscreen, fluorescence; inhibition, % at 1 µM; hit rate 81% among 5,600; in the data active means inhibition above about 10%
# GDH-TPI DR – GDH-TPI dose response counter-screen for Mtb FBA; shares compounds with FBA Mtb inh; GDH-TPI coupled enzyme assay, fluorescence, artifact counterscreen; IC50, µM; hit rate 79% among 170; call rule not given here
# Hits are given with their value; . = inactive; / = no result shown; + = active, no number. Unless noted, no stated cut-off is given here; in the data, active means inhibition above about 27%; inactive means the rest.
SMILES,GDH-TPI counter-1,RecA splice inh,FBA Mtb inh,BJeLR viability,PrPC TRFRET,Mtb FBA inh conf,GDH-TPI counter-2,others
O=C(NCc1ccccc1)OCCN1C(=O)CCC12CCC(c1ccc(Cl)cc1)CC2 (stereo unspecified),/,/,/,/,.,/,/,
CCCN(CC(=O)Nc1ccc(Cl)cc1Cl)C(=O)/C=C/c1cc(OC)ccc1OC,.,.,28,.,.,.,.,
O=C(c1ccc2c(c1)C(=O)NC2=O)c1ccc2c(c1)C(=O)NC2=O,/,/,/,/,.,/,/,
Cc1ccc(CNC(=S)Nc2ccc3c(c2)c(=O)n(C)n3Cc2cccc(C(F)(F)F)c2)cc1,.,/,36,/,.,141,101,
CCN1C(=O)N(C(C)=O)[C@@H]2C[C@H](C(=O)N3CCCC3)[C@H](C)[C@H](c3ccccc3)C[C@@H]21,/,/,/,/,.,/,/,
COc1ccc(-c2[nH]c(-c3cccc(OC)c3)nc2SCC(=O)NC2CCCC2)cc1,.,.,40,.,.,124,100,
O=[N+]([O-])c1ccc(Nc2c3ccccc3nc3ccccc23)cc1,.,.,51,.,.,101,84,
COc1ccc(NS(=O)(=O)c2cccc(NC(=O)c3ccc(Cl)nc3)c2)cc1,.,.,.,.,.,/,/,
Cc1ccc(CN2C(=O)N/C(=C\c3cccn3-c3cccc(C(=O)O)c3)C2=O)cc1,.,.,.,.,.,/,/,
CC(C)c1cc(Cn2c3ccccc3c(=O)n2C(C)C)on1,/,/,102.9,/,.,+,+,
COC(=O)C1CN(Cc2ccc(OC)cc2)CCS(=O)(=O)N1Cc1cn(Cc2ccc(OC)cc2)nn1 (stereo unspecified),/,/,/,/,.,/,/,
COCCCn1c(C(=O)N2CCOCC2)cc2c(=O)n3cccc(C)c3nc21,.,.,72,.,.,55,43,
C=CCn1cc(-c2ccccc2)cc(C#N)c1=O,.,.,73,.,.,.,.,
CCOc1ccc2[nH]c(=O)c(CN(Cc3ccco3)C(CC)c3nnnn3Cc3ccccc3)cc2c1 (stereo unspecified),.,.,26.9,.,.,+,+,
CC1(N2CCCCC2)C(=O)c2ccccc2C1=O,.,.,.,.,.,/,/,
COCCCn1c(C(=O)N2CC(C)OC(C)C2)cc2c(=O)n3cccc(C)c3nc21 (stereo unspecified),.,.,74,.,/,+,+,
CC(=O)N1CCN(C2=NC(=O)N(c3ccc(Br)cc3)C(=O)C2)CC1,/,/,/,/,.,/,/,
Cc1nc2cc3ccccc3cc2c(=O)[nH]1,.,.,67,.,.,.,.,
CC(C)c1cc(Cn2c3ccccc3c(=O)n2C(C)CBr)on1 (stereo unspecified),/,/,95.7,/,.,69.8,45.8,
COc1ccc(Cn2cc(COC(=O)NCC(C)C)nn2)cc1,/,/,/,/,.,/,/,
O=C1c2ccccc2NC(c2ccc(-c3cccs3)o2)N1O (stereo unspecified),.,/,96.9,/,.,78.8,72.7,
CN1CCN(CCCNC(=O)c2ccc(/C=C3\Oc4ccccc4N(Cc4ccccc4F)C3=O)cc2)CC1,.,.,55,.,.,.,.,
O=C1CCC[C@H]2C[C@H](NCc3ccccc3F)CC[C@]23CCCN13,/,/,/,/,.,/,/,
COc1ccc(CN(CCN2CCOCC2)C(=O)c2ccc(F)cc2F)cc1OC,/,/,/,/,.,/,/,
COC(=O)N1C[C@H](OCc2cn(-c3cc(Cl)cc(Cl)c3)nn2)[C@H](OCc2cn(-c3cc(Cl)cc(Cl)c3)nn2)C[C@@H]1c1ccccc1Br,/,/,/,/,.,/,/,
SMILES,GDH-TPI counter-1,RecA splice inh,FBA Mtb inh,BJeLR viability,PrPC TRFRET,Mtb FBA inh conf,GDH-TPI counter-2,others
C/C(=N\NC(=O)c1nnn(-c2nonc2N)c1COc1ccc(F)cc1)c1ccc(Cl)cc1,.,.,29,.,.,+,+,
CC(C)CC(C(=O)Oc1ccc2c3c(c(=O)oc2c1)CCC3)N1C(=O)c2ccccc2C1=O (stereo unspecified),.,.,31,.,.,.,.,GDH-TPI DR=5.6
C=CCN=C1NC(CCc2ccccc2)C(C(=O)OC)=C(C)N1Cc1ccccc1C(F)(F)F (stereo unspecified),/,/,/,/,.,/,/,
Cc1ccccc1Cn1ccc2ccc(-c3ccc4ccn(Cc5ccccc5)c4c3)cc21,/,/,/,/,.,/,/,
CCc1cc(C(=O)O)c(NC(=O)/C=C/c2ccc(OC)c(OC)c2)s1,.,.,.,.,.,/,/,
O=C(COc1ccc2c3c(c(=O)oc2c1)CCC3)N[C@@H](CSCc1ccccc1)C(=O)O,.,.,.,.,.,/,/,
CC(=O)Oc1ccc(/C=C2/Oc3ccccc3C2=O)cc1,.,.,.,.,.,/,/,
